# Hits are enriched below; roughly 4% of the tested compounds scored in any of these assays.
# TWEAK-Fn14 inh: inhibitors of TWEAK-Fn14 interaction signaling; inhibition, % at 10 µM; 360,000 compounds, 2% hits; TWEAK-stimulated Fn14 reporter cells, luciferase luminescence, 8 h; in the data active means inhibition above about 50%
# CF NFkB inh: inhibitors of cystic fibrosis induced NF-kB | KKLEB NF-kB-GFP reporter, PAF-induced, GFP fluorescence overnight | inhibition, % at 5 µM | 360,000 compounds, 0.86% hits;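 active means at least 50% inhibition at 5 µM, scaled per plate between neutral and stimulator controls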;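 further: PAF is a Pseudomonas aeruginosa culture filtrate used as stimulus; plate controls were PAF-stimulated DMSO wells for no effect and unstimulated DMSO wells for full effect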
# HIF-2a block: HIF-2a inhibition | 786-0 RCC cells HIF-2a reporter, luciferase luminescence, overnight | inhibition, % at 18.8 µM | 360,000 compounds, 0.72% hits;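 active means inhibition of the luminescence signal of 40% or more relative to plate controls, in a single-dose primary screen at 18.75 µM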
# KKLEB tox: counter-screen for CF NF-kB inhibitors: cytotoxicity; activity change (cytotoxicity), % at 5 µM; KKLEB CF airway cells viability, ATPlite luminescence, overnight; active compounds read low; cells stimulated with P. aeruginosa culture filtrate; 360,000 compounds, 0.36% hits;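 active means corrected activity change at or below -50% at 5 µM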
# Peg3 promoter: reduces Peg3 promoter-driven luciferase expression in HeLa. HeLa PEG-Prom luciferase reporter, luminescence, overnight. inhibition, % at 20 µM. 360,000 compounds, 1.7% hits;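 active means inhibition of at least 50% at 20 µM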
# TROY signal inh: TROY signaling inhibition | AID 1347056 | Q293 LMP1-TROYcd NF-kB luciferase reporter, 4 h | 360,000 compounds, 0.98% hits | inhibition, % at 10 µM;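 active means compounds whose plate-normalised and pattern-corrected inhibition of the luciferase reporter signal at the single screening dose is 50% or more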
# CF NFkB conf: confirmation of cystic fibrosis induced NF-kB inhibitors. KKLEB CF airway cells, PAF-induced NF-kB-GFP fluorescence, overnight. inhibition, % at 5 µM. 1,300 compounds, 64% hits. AID 602472. shares compounds with CF NFkB inh; in the data active means inhibition above about 40%;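 further: stimulus PAF is a Pseudomonas aeruginosa filtrate and not platelet activating factor; plate controls were DMSO wells with stimulus for no effect and unstimulated DMSO wells for full effect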
# An asterisk follows results filed as active; x = not tested or not shown.
SMILES,TWEAK-Fn14 inh,CF NFkB inh,HIF-2a block,KKLEB tox,Peg3 promoter,TROY signal inh,CF NFkB conf
Cc1ccc2c(c1)S/C(=C\c1cccc[n+]1C)N2CCO,10.1,-1.6,-0.2,0.6,2.1,24.9,x
Cc1c(C)c2cc(Cl)c(OCC(=O)Nc3ccccn3)cc2oc1=O,-19.5,-14.1,-96.2,-2.8,-49.2,-6.3,x
COc1cc2oc(=O)cc(-c3ccc(-c4ccc(N(C)C)cc4)cc3)c2c(OC)c1OC,91.7*,52.1*,-29.5,-27.8,-59.3,71.3*,66.3*
CC1(C)Cc2c(ccc3ccccc23)C(=O)N1,23.6,68.7*,-58.8,-6.3,-73.7,2.5,78.4*
Cc1cccc(-n2ncc3c(NNC(=O)c4ccco4)ncnc32)c1,-7.2,-1.3,-42.7,5.3,-17.1,-21.5,x
O=C(CCN1C(=O)c2ccccc2C1=O)Nc1cccc(S(=O)(=O)N2CCCCC2)c1,-1.0,-4.2,1.0,9.1,3.5,10.9,x
CC(=O)N1c2ccc(S(=O)(=O)N3CCCC3C(=O)NCc3ccc(Cl)cc3)cc2CC1C (configuration not stated),-13.5,-22.3,2.8,7.2,13.5,-8.5,x
CC(=O)Oc1ccc(-c2ccc(C(=O)OCC(=O)N(C)CC(=O)Nc3ccccc3Cl)cc2)cc1,-15.3,51.7*,12.7,-43.7,5.5,-21.7,36.4
Cc1cc(C)cc(Nc2nc3c(S(=O)(=O)c4ccccc4)nnn3c3ccccc23)c1,-21.0,-2.7,15.0,2.5,-0.8,7.1,x
O=C1CCN(CCCc2ccccc2)CCN1[C@H](CO)c1ccccc1,-11.3,24.2,16.2,8.8,-0.5,-3.4,x
CCOC(=O)/C(=C\c1cccc(O)c1)c1nc2sc(C)c(C)c2c(=O)[nH]1,101.1*,74.5*,94.8*,-26.3,115.3*,37.5,-96.6
CCOC(=O)c1c(C)c2c(=O)[nH]cnc2n1-c1ccccc1,62.9*,56.3*,8.4,-5.0,-17.4,41.8,66.3*
Cc1cccc(NC(=O)c2ccc([N+](=O)[O-])o2)n1,10.9,61.2*,-2.8,-24.8,13.6,7.3,7.8
COc1cc(Br)c(C(=O)c2nccc3cc(OC)c(OC)cc23)cc1OC,1.7,59.7*,24.9,-13.9,8.4,0.2,13.6
CN1CCN(C(=O)c2ccc(S(=O)(=O)N(C)c3ccccc3)cc2)CC1,-1.2,35.3,-4.6,-9.7,-1.9,-9.8,x
Cc1ccsc1CN(C)c1ncnc2ccc(-c3ccoc3)cc12,68.3*,83.6*,1.9,-15.7,19.4,29.6,96.7*
COc1ccc(-c2csc(NC3OC(=O)c4c3ccc(OC)c4OC)n2)cc1OC (configuration not stated),66.9*,77.3*,13.6,-13.0,60.1*,12.5,87.2*
O=C(Nc1ccc(Oc2ccc(NC(=O)Nc3ccc([N+](=O)[O-])cc3)cc2)cc1)Nc1ccc([N+](=O)[O-])cc1,86.8*,52.5*,-3.4,1.2,46.3,26.1,61.3*
CC(C)c1ccc(CNNC(=O)c2ccccc2)cc1,-0.7,3.5,-172.7,-7.3,-240.9,-30.5,x
CCN(CC(=O)Nc1ccc(NC(C)=O)cc1)C(=O)c1cc(C)on1,10.2,-11.5,16.5,2.8,0.0,-20.2,x
COc1ccc(NC(=O)c2cc(-c3cccc(OC)c3)on2)cc1,-5.8,-23.1,-107.0,-2.7,-48.8,-11.0,x
CN(C)C=Nc1c(C(=O)c2ccccc2)sc2nccc(N(C)C)c12,27.1,52.8*,-1.9,-3.6,-24.8,6.7,56.6*
O=C(CSc1nc(C2CC2)nc2ccccc12)Nc1ccccc1Cl,1.7,59.6*,2.0,-35.6,8.7,12.7,7.8
Cc1ccc(N/C(N)=N/c2nc3c(c(=O)[nH]2)CCCC3)c(C)c1,19.5,9.0,-6.8,-4.9,18.5,4.3,x
CC(C)(C(=O)Nc1nccs1)c1ccccc1,8.6,-0.5,11.7,11.5,15.0,4.4,x
CCOc1ccc(C(C(=O)NCC2CCCO2)N(Cc2cccs2)C(=O)c2snc(C(N)=O)c2N)cc1 (configuration not stated),25.9,72.0*,4.8,-30.4,47.8,-7.2,71.7*

# Screens deposited in PubChem by Sanford-Burnham Center for Chemical Genomics.
